This is one part of the list. Results filed as inconclusive are left out. Unmarked numbers belong to inactive results. The source made the active and inactive calls. Calls follow the shape of the dose curve; as a rule, active = well fitted inhibition curve with a large enough effect; inconclusive = small, poorly fitted or top-dose-only effect; inactive = flat fitted curve, though single readings scatter.
% is scaled to controls: 0 for no effect and ±100 for the full control effect; potency is read from the fitted curve at half-maximal effect.

The test system of the assay is Trypanosoma brucei pyruvate kinase (TbPYK). Kind of assay: qHTS of Trypanosoma Brucei Inhibitors: Orthogonal Assay for Cherry-picked Compounds. Also: nearly all actives have a fitted effect of over 75% in size. As to conditions: recombinant TbPYK, ADP-Glo luminescence, 60 min; series mostly up to 76.9 µM; activity change, negative = inhibition: at the top concentration. From the text:
Members of the Trypanosomatidae family of parasitic protozoans cause a spectrum of diseases throughout the tropical and subtropical world. Sleeping sickness, caused by two subspecies of Trypanosoma brucei, is endemic to areas of sub-Saharan Africa, while Chagas' disease, a manifestation of Trypanosoma cruzi infection, is prevalent throughout Central and South America. In addition, many species of Leishmania are responsible for a range of cutaneous and visceral diseases, causing ulcers, destructive lesions and kalaazar, a lethal infection of the viscera. These diseases cause severe public health and economic burdens on populations that are often already caught in a tragic cycle of poverty, poor nutrition and disease. Collectively, parasites of the trypanosomatid family infect 30 million people worldwide (~500 million live in endemic areas), and account for ~130K deaths annually. Existing treatments have developed little in the past 50 years, and suffer from toxicity, poor efficacy and resistance; the goal of this project is to develop lead drugs that will be suitable for entry into pre-clinical trials. […] Glycolysis in axenically cultured T. cruzi, representing the intracellular pathogenic stage, is also essential for these parasites. {Engel, 1987} This project aims to discover and optimize selective inhibitors of the glycolytic enzyme pyruvate kinase (PYK) from Trypanosoma brucei, the parasite that causes sleeping sickness. […] Trypanosomatid PYKs show significant differences from their human counterparts including only 47-50% sequence identity and different allosteric and activation properties.{Callens, 1992} To this end, a qHTS was done against the MLSMR to discover inhibitors. To confirm activity of the cherrypicked compounds, an orthogonal assay was developed. While the primary qHTS provides a luminescence-based detection of TbPyK by measuring ATP production, the orthogonal assay will measure the amount of ADP substrate remaining. Decrease in activity signal indicative of inhibition of T. brucei proliferation is the desired outcome for this assay. NIH Molecular Libraries Probe Production Network [MLPCN] NIH Chemical Genomics Center [NCGC] Grant: MH095452 PI Name: Malcolm Walkinshaw, University of Edinburgh
Briefly, 2 uL of substrate/TbPYK buffer (all columns but column 4) are dispensed into Greiner white solid-bottom 1536-well assay plates. Column 4 gets just buffer without enzyme. Compounds are then transferred via Kalypsys pin tool equipped with 1536-pin array (10 nL slotted pins, V&P Scientific, San Diego, CA). Following addition of compound, 1 uL of ADP (130 uM final concentration, columns 1-48) is added to initiate the reaction. The plates are then incubated at room temperature for 60 minutes. ADP-Glo (Promega) reagent I is added (2.5 uL) and plates incubated for 10 minutes. ADP-Glo reagent II is then added (5 uL), followed by a 10 minute room temperature incubation, before being transferred to a ViewLux high-throughput CCD imager (PerkinElmer), wherein single end-point measurements of luminescence are acquired using a clear filter. All reagents are diluted in an assay buffer consisting of 50 mM TEA (pH 7.2), 100 mM KCl, 10 mM MgCl2, 0.05% BSA and 0.01% Tween-20.
As for `O=c1[nH]c2ccccc2n2c(-c3ccccc3)nnc12`, the Potency was 0.1 µM (active).

As for `Cc1cc(C#N)c(SCC(N)=O)nc1-c1ccc(F)cc1`, the Potency is 5.01 µM (active).

As for `Cc1nonc1C(=O)N/N=C/c1ccc(O)cc1`, the “activity change, negative = inhibition” value is 13.7%.

As to `c1ccc(-c2nnc3n2NC(c2ccc4c(c2)OCO4)S3)cc1` (stereo unspecified), the Potency was 0.141 µM (active).

`O=C(CSc1ccc(-c2ccco2)nn1)Nc1cccc(F)c1`: the Potency is 31.6 µM (active).

For `COc1cc(C2CC(=O)N3CN(Cc4ccccc4)CSC3=C2C#N)ccc1OCc1ccccc1` (stereo unspecified), the Potency was 0.447 µM (active).

Take `Cc1ccc(NC(=O)c2cc(-c3ccc(C)o3)nc3ccccc23)nc1`: the Potency was 35.5 µM (active).

Take `Cc1cc(C2=NNC(=Nc3ccc(S(=O)(=O)N4CCOCC4)cc3)SC2)c(C)n1CC1CCCO1` (stereo unspecified): the Potency was 15.8 µM (active).

In the case of `Cc1nc2ccc(S(=O)(=O)NCC(=O)O)cc2s1`, the Potency was 11.2 µM (active).

`CN(c1ccccc1)S(=O)(=O)c1cccc(NC(=O)Cc2ccc(Cl)cc2)c1`: the Potency is 12.6 µM (active).

On to `C=CCn1c(=S)[nH]c2scc(-c3ccco3)c2c1=O`, for which the Potency was 17.8 µM (active).

Regarding `O=C(Nc1ccc(S(=O)(=O)N2CCOCC2)cc1)c1ccc2ncsc2c1`, the Potency is 15.8 µM (active).

For `COc1cccc(C(=O)Nc2ccc(N3CCCC3)cc2)c1`, the “activity change, negative = inhibition” value is -6.36%.

Turning to `Cc1ccc(C)c2c1cc(C)c1nnc(SCC(=O)Nc3cccc(C(=O)O)c3)n12`, the Potency was 1 µM (active).

With `NC(=O)c1c(Nc2nc3c(F)cccc3s2)sc2c1CCCC2`, the Potency is 8.91 µM (active).

As to `COC(=O)/C=C\C(=O)Nc1cccc([N+](=O)[O-])c1`, the Potency was 17.8 µM (active).

On to `O=C(CN1CCN(c2ccc(O)cc2)CC1)Nc1cc(S(=O)(=O)N2CCOCC2)ccc1Cl`, for which the Potency is 12.6 µM (active).

For the compound `Cc1c(C)c(C)c(S(=O)(=O)N2CCC3(CC2)OCCO3)c(C)c1C`, the “activity change, negative = inhibition” value was -2.02%.

On to `O=C(COC(=O)c1ccccc1)c1ccc2c(c1)OCCO2`, for which the “activity change, negative = inhibition” value is 0.431%.

Regarding `Cc1cccc(-n2c(N)c(C(=O)N3CCN(C)CC3)sc2=S)c1`, the Potency is 5.01 µM (active).

On to `COc1cccc(C(=O)c2cc3ccc(O)cc3oc2=O)c1`, for which the “activity change, negative = inhibition” value is -2.74%.

On to `CSc1c(SCc2ccccc2)cnn(Cc2ccccc2)c1=O`, for which the Potency is 14.1 µM (active).

Take `COc1ccc(Cc2nnc(NS(=O)(=O)Cc3ccccc3)s2)cc1`: the “activity change, negative = inhibition” value is -11.1%.

On to `N#Cc1c(N2CCCCC2)nc(N)c2c(N)nc(SCC(=O)O)cc12`, for which the Potency is 35.5 µM (active).

`COCCNC(=O)Nc1ccc2nc(-c3ccco3)c(-c3ccco3)nc2c1`: the Potency is 8.91 µM (active).

As for `O=C(CSc1nnc(-c2ccco2)n1CC1CCCO1)c1ccccc1` (stereo unspecified), the Potency was 35.5 µM (active).

As to `Oc1c(CN2CCOCC2)ccc(CN2CCOCC2)c1O`, the Potency is 7.08 µM (active).

As to `O=C(CCCCCn1c(=S)[nH]c2ccsc2c1=O)NC1CCCCC1`, the Potency is 14.1 µM (active).

With `O=C1C=CC(=O)N1c1ccc(N2CCCCC2)cc1`, the Potency was 3.55 µM (active).

For `CC(=O)N1CC[n+]2c(-c3ccc([N+](=O)[O-])cc3)csc21`, the Potency is 1.78 µM (active).

For the compound `Cc1ccc(/C=C/C(=O)Nc2ccc([N+](=O)[O-])c(NC(=O)/C=C/c3ccc(C)o3)c2)o1`, the Potency was 20 µM (active).

The values are drawn from PubChem BioAssay AID720584 (National Center for Advancing Translational Sciences (NCATS), 2013).
